B1: ENSMUSG00000043670.328|Diras1 (ssRNA)
RNA: GGGAGUUCUACAGUCCGACGAUCGCUUCGAUAUCCGCAUGCUAUAGCCAGCCCAGGGCCCCCACAGCUGCCACCUGCUCCCAAGCCCCGGGAGUGGCUCCUGGCUGGACAGGGGGUCACAGCCCUUUCUCAGGGACACACCCUGAUAGCACAAUCUCUGGGCCACCCCAGGCUUCUCCUGGCUGGCCUUGCCCAUCCUGGGGAGAACCGGGCUGGGUGGCAGGGGAGGCCGGAGCCCACCCUGGCUGCUGGCCAACCUGCCCAGGCAUCUCUGGUGCUGGGGACCCCGCCAGGCCUCGCUUGCCUCUUGCGGUCGCACUAGUGUGGAAUUCUCGGGUGUCAAGG
B2: ENSMUSG00000043670.180|Diras1 (ssRNA)
RNA: GGGAGUUCUACAGUCCGACGAUCGCUUCGAUAUCCGCAUGCUACUGCUGCCCUAGGGCUCUGACAGAAUCUGAGCCUCUUUGCUGGUCAUGUGUACUCUGGAGACUGUCCCCCAUGUCUGCCCUGAGUUACGGAGCCCCUGUGGUAUCUGCGAGACUGUCCAGGAGACUUGAGUGGCUCCUGGGCCUGUGUCCCACCCAGAUGAGGGUGACUUAGAAUUCUGUGUUUAUGUGCCUGUGUGUGUGGAUGGGUGUGUGUCUGUCUUGGGAUGGGGUGUUCUUGCACCACUUUGUGUUCUUAGUGACUCUUGCGGUCGCACUAGUGUGGAAUUCUCGGGUGUCAAGG
B3: ENSMUSG00000043670.181|Diras1 (ssRNA)
RNA: GGGAGUUCUACAGUCCGACGAUCGCUUCGAUAUCCGCAUGCUACCCUAGGGCUCUGACAGAAUCUGAGCCUCUUUGCUGGUCAUGUGUACUCUGGAGACUGUCCCCCAUGUCUGCCCUGAGUUACGGAGCCCCUGUGGUAUCUGCGAGACUGUCCAGGAGACUUGAGUGGCUCCUGGGCCUGUGUCCCACCCAGAUGAGGGUGACUUAGAAUUCUGUGUUUAUGUGCCUGUGUGUGUGGAUGGGUGUGUGUCUGUCUUGGGAUGGGGUGUUCUUGCACCACUUUGUGUUCUUAGUGAGACCACCUCUUGCGGUCGCACUAGUGUGGAAUUCUCGGGUGUCAAGG
B4: ENSMUSG00000043670.175|Diras1 (ssRNA)
RNA: GGGAGUUCUACAGUCCGACGAUCGCUUCGAUAUCCGCAUGCUAAGUCCCUGUGUGCGGUGAUAGGACUAGUGGCUGCUGCCCUAGGGCUCUGACAGAAUCUGAGCCUCUUUGCUGGUCAUGUGUACUCUGGAGACUGUCCCCCAUGUCUGCCCUGAGUUACGGAGCCCCUGUGGUAUCUGCGAGACUGUCCAGGAGACUUGAGUGGCUCCUGGGCCUGUGUCCCACCCAGAUGAGGGUGACUUAGAAUUCUGUGUUUAUGUGCCUGUGUGUGUGGAUGGGUGUGUGUCUGUCUUGGGAUGGGGCUCUUGCGGUCGCACUAGUGUGGAAUUCUCGGGUGUCAAGG
B5: ENSMUSG00000043670.177|Diras1 (ssRNA)
RNA: GGGAGUUCUACAGUCCGACGAUCGCUUCGAUAUCCGCAUGCUACGGUGAUAGGACUAGUGGCUGCUGCCCUAGGGCUCUGACAGAAUCUGAGCCUCUUUGCUGGUCAUGUGUACUCUGGAGACUGUCCCCCAUGUCUGCCCUGAGUUACGGAGCCCCUGUGGUAUCUGCGAGACUGUCCAGGAGACUUGAGUGGCUCCUGGGCCUGUGUCCCACCCAGAUGAGGGUGACUUAGAAUUCUGUGUUUAUGUGCCUGUGUGUGUGGAUGGGUGUGUGUCUGUCUUGGGAUGGGGUGUUCUUGCACCCUCUUGCGGUCGCACUAGUGUGGAAUUCUCGGGUGUCAAGG
B6: ENSMUSG00000043670.176|Diras1 (ssRNA)
RNA: GGGAGUUCUACAGUCCGACGAUCGCUUCGAUAUCCGCAUGCUAUGUGUGCGGUGAUAGGACUAGUGGCUGCUGCCCUAGGGCUCUGACAGAAUCUGAGCCUCUUUGCUGGUCAUGUGUACUCUGGAGACUGUCCCCCAUGUCUGCCCUGAGUUACGGAGCCCCUGUGGUAUCUGCGAGACUGUCCAGGAGACUUGAGUGGCUCCUGGGCCUGUGUCCCACCCAGAUGAGGGUGACUUAGAAUUCUGUGUUUAUGUGCCUGUGUGUGUGGAUGGGUGUGUGUCUGUCUUGGGAUGGGGUGUUCUCUCUUGCGGUCGCACUAGUGUGGAAUUCUCGGGUGUCAAGG
B7: ENSMUSG00000043670.182|Diras1 (ssRNA)
RNA: GGGAGUUCUACAGUCCGACGAUCGCUUCGAUAUCCGCAUGCUAGGCUCUGACAGAAUCUGAGCCUCUUUGCUGGUCAUGUGUACUCUGGAGACUGUCCCCCAUGUCUGCCCUGAGUUACGGAGCCCCUGUGGUAUCUGCGAGACUGUCCAGGAGACUUGAGUGGCUCCUGGGCCUGUGUCCCACCCAGAUGAGGGUGACUUAGAAUUCUGUGUUUAUGUGCCUGUGUGUGUGGAUGGGUGUGUGUCUGUCUUGGGAUGGGGUGUUCUUGCACCACUUUGUGUUCUUAGUGAGACCACAGUGUACUCUUGCGGUCGCACUAGUGUGGAAUUCUCGGGUGUCAAGG
B8: ENSMUSG00000031028.287|Tub (ssRNA)
RNA: GGGAGUUCUACAGUCCGACGAUCGCUUCGAUAUCCGCAUGCUAGGCUGGAUUGAUGUAAAUGGAAGUAGUACUUUAAGAAAGCUCUAGAUUUCCCAGGUUGGACACUCGACGAAAGGCACACCUGCUGCAGCAGGUUCUGACACACCUGAGCCAUACAUUGCCAUCAGAGAACCCUCAGCGAGGUAGCCUUUGUUUACAGUCUAGUUUCUAGAGGGCAGUAGGACUUCCAUGCUGGGGCUGGCCUAUCUCCUGAUGAAAGAUUACAGUGCCAUCUCCUUCCCAUAGUUCUGUGUCUGCCCUCCCUCUUGCGGUCGCACUAGUGUGGAAUUCUCGGGUGUCAAGG
B9: ENSMUSG00000029636.242|Wasf3 (ssRNA)
RNA: GGGAGUUCUACAGUCCGACGAUCGCUUCGAUAUCCGCAUGCUACAUUGUGUCAGUUGACAGGGAAUGCCUGUGGGAUAAUUAAAAAUGGUUUUUGCUCAUGAGUUUGGGAUGUCACCCAGCCGCCCACAUCGCCUGCUAUGUGUGUGGACGCCUGUCCGCUUGGCCAGCUAUCCUGUAACACCUGCCAGUAGUAGGUUUUCCUCAUGUCACUAUGACAGUGAAAGCCCAUGUGCAAGCCCCUCCCUACGCCCUGCUUUGGCGUGUGUCUGAGUGCUCUGUGCUGCGCCAUGGCCAUCCUGGAGCUCUUGCGGUCGCACUAGUGUGGAAUUCUCGGGUGUCAAGG

Whole data set: some 9,900 sequences, median “r (bound/input frequency ratio)” near 0.7, cut for the highest 2% near 6.5. This excerpt belongs to a sample that is enriched for the highest values.

TDP-43, sequence (Q13148 whole entry): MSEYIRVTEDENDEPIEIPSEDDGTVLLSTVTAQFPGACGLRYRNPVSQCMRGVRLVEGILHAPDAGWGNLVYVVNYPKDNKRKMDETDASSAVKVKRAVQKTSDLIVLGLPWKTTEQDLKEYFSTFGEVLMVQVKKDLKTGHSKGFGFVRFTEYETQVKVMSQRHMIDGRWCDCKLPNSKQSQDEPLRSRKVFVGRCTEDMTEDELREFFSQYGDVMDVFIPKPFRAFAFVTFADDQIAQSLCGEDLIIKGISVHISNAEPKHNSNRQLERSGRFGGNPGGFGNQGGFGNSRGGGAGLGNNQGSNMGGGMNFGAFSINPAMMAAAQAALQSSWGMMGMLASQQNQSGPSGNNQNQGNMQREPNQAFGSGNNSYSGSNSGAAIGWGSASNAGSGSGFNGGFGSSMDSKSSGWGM

This test has as its target TDP-43 (Homo sapiens, UniProt Q13148 1-414). The test can be described thus: RNA Bind-n-Seq with designed 260-mer pool; 25 mM Tris-HCl, 150 mM KCl, 3 mM MgCl2, BSA (printed 500 mg/mL), 20 units/mL SUPERase IN; pH not stated; 500 nM RNA pool, 1 h, 4 C; TDP-43 5, 50, 500 nM; high values mean tight binding. The note with it: protein: recombinant; tags: SBP (GST cleaved off with PreScission; pGEX-GST-SBP). The procedure, abridged: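 In 25 mM Tris-HCl, 150 mM KCl, 3 mM MgCl2, BSA and SUPERase IN, 500 nM of an in vitro-transcribed 260-nt 3′ UTR oligo pool was incubated for 1 h at 4 °C with SBP-tagged TDP-43 (5, 50 or 500 nM) captured on streptavidin beads. RNA remaining after washes was biotin-eluted, reverse transcribed, PCR-amplified and sequenced. Binding, R, is the bound-sample abundance of each oligo, normalized to mapped reads, divided by its abundance in input. Each duplicate used a separate, independent protein batch.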
With B1, the binding signal was 0.177 R (bound/input frequency ratio).
As to B2, the binding signal is 6.66 R (bound/input frequency ratio).
To B3 belongs 6.26 R (bound/input frequency ratio); to B4, 6.15 R (bound/input frequency ratio); to B5, 6.1 R (bound/input frequency ratio).
Regarding B6, the binding signal is 6.8 R (bound/input frequency ratio).
For B7, the binding signal was 5.77 R (bound/input frequency ratio).
With B8, the binding signal is 0.856 R (bound/input frequency ratio).
Take B9: the binding signal was 0.663 R (bound/input frequency ratio).
